NR3A LBD binder: modulates the human NR3A ligand-binding domain | actives 2.5% (n = 340,000) | NR3A LBD differential scanning fluorimetry, Tm shift; 0% = protein alone, 100% = glycine-bound protein | AID 1259313 | Tm shift relative to glycine control, % at 25 µM;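 active = melting temperature shift of at least 10% of the positive control shift, at one fixed dose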
MPTP inh: inhibitors of mitochondrial permeability transition pore; isolated mouse mitochondria, Ca2+ swelling absorbance, 30 min; inhibition, % at 10 µM; actives 1.4% (n = 360,000);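 active = inhibition of 50% or more, scaled per plate between neutral and stimulator controls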
rCAG binder: molecules binding r(CAG) RNA repeats; actives 1.3% (n = 370,000); r(CAG) RNA repeat, TO-PRO-1 dye displacement fluorescence; inhibition, % at 3 µM;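 active = inhibition above the plate cutoff, the mean of all test compounds on that plate plus 3 SD, cut at about 35% in these data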;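 also: higher means more dye released from RNA so lower well fluorescence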
FAS-TE inh: blocks the thioesterase domain of human fatty acid synthase. P49327. recombinant FAS-TE, OMFH fluorogenic substrate, fluorescence endpoint. inhibition, % at 15 µM. actives 0.67% (n = 360,000);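 active = compounds whose normalised, plate-corrected inhibition of enzyme fluorescence in the single-dose primary screen is 50% or more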
Target sequence (P49327 whole entry, looked up, the tested form may be a part): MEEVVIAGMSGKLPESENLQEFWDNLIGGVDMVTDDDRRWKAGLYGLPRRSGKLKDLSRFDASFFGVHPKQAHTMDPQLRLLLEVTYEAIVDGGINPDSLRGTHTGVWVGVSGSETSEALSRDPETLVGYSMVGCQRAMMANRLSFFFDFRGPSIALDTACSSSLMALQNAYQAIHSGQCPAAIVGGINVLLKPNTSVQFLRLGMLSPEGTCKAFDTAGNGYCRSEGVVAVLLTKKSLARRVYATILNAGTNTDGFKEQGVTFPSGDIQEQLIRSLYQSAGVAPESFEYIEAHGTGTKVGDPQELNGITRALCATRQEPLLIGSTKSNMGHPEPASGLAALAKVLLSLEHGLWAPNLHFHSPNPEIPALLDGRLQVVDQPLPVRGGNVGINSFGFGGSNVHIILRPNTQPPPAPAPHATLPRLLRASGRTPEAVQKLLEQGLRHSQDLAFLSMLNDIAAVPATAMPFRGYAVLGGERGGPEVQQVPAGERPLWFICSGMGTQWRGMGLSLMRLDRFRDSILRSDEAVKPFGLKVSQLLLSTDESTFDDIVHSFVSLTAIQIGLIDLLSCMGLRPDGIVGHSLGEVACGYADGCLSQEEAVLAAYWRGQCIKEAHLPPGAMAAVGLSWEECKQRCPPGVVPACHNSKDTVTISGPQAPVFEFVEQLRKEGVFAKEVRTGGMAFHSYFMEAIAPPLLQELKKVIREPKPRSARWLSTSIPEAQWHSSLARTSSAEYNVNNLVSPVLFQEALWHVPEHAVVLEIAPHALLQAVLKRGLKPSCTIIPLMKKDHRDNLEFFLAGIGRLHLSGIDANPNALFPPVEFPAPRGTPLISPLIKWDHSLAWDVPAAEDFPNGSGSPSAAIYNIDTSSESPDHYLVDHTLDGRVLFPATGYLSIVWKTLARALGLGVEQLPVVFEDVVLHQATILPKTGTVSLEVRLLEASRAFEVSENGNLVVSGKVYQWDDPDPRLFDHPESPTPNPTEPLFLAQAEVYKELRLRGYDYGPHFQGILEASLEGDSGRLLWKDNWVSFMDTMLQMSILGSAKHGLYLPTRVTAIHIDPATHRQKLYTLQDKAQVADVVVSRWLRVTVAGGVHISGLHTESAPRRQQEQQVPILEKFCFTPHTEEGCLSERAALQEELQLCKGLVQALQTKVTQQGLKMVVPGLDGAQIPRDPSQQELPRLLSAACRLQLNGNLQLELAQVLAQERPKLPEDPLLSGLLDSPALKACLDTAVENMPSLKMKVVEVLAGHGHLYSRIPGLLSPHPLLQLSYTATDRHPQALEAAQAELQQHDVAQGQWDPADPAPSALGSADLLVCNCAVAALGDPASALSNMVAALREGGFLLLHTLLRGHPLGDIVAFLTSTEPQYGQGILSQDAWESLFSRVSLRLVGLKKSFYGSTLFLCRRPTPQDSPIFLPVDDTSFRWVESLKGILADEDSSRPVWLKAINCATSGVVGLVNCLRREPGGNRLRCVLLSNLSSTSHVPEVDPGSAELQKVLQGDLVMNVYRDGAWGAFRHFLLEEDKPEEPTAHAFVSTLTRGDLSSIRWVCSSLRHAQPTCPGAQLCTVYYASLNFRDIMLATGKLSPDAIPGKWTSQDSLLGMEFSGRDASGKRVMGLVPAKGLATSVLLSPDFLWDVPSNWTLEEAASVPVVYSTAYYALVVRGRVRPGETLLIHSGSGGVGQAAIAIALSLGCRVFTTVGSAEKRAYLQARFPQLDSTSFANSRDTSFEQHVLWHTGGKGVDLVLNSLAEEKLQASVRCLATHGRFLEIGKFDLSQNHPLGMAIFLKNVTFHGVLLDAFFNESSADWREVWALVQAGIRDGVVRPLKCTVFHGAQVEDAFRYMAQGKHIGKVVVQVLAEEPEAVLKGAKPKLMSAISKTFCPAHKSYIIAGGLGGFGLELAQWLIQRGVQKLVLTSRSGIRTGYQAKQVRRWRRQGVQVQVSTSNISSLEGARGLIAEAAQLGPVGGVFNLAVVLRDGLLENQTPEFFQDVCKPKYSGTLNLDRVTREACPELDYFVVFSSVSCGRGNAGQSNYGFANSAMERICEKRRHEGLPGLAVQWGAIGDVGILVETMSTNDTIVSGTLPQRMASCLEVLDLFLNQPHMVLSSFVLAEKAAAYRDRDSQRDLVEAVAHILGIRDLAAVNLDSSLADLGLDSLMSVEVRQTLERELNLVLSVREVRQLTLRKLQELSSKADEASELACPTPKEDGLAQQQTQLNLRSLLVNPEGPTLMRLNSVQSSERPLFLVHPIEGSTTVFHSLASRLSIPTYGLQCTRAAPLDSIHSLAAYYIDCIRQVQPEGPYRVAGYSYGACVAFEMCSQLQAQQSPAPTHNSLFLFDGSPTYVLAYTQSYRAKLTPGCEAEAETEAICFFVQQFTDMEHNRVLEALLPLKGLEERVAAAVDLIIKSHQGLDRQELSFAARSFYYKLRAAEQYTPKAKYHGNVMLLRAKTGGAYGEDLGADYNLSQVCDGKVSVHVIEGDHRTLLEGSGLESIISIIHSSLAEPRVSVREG
Myeloid diff 2: compounds promoting myeloid differentiation; ER-HoxA9 myeloid progenitors, lysozyme-GFP differentiation, flow cytometry; calls only at 10 µM; actives 1% (n = 360,000);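 active = normalized GFP-positive differentiation at or above the plate's own cutoff, the solvent-only control mean plus 3 SD; inconclusive = no clear call, values can overlap the other calls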;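 also: cells exposed to compound for four days before flow analysis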
Myeloid diff CP1: myeloid differentiation induction | shares compounds with Myeloid diff 2 | ER-HoxA9 myeloid progenitors, GFP/Mac1 double-positive flow | calls only | actives 2% (n = 2,300) | AID 651706;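 active = share of green or green-and-red cells above 9 and 9% in run 1 or 4 and 3% in run 2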
GFP autofluor: counter-screen for myeloid differentiation promoters: compound fluorescence; shares compounds with Myeloid diff 2; actives 7.4% (n = 2,300); AID 651707; fluorescence response, % (no concentration beside the values); ER-HoxA9 myeloid progenitors, no estrogen, GFP autofluorescence flow cytometry; vehicle wells 0%, positive control 100%;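 active = over 5% cells positive for green fluorescent reporter, or over 2% positive for both it and APC stain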
Of the large screens only hits and unclear results are named; the others gave an inactive call (follow-up assays come after a bar, where shown). An excerpt weighted towards active compounds, which were near 5.7% of everything screened.

O=C(CCCSc1nc2ccccc2[nH]1)NCc1ccccc1	none
O=C1NC2(CCCCC2)C(=O)N1/N=C/c1ccc(O)cc1O	Myeloid diff 2 active | Myeloid diff CP1 inactive | GFP autofluor inactive
Nc1[nH]c(C(=O)c2ccc(Br)cc2)c(-c2ccccc2Cl)c1C(=O)NCCc1c[nH]c2ccccc12	none (no result: NR3A LBD binder, MPTP inh, FAS-TE inh, Myeloid diff 2)
Cc1sc(NC(=O)c2ccccc2)c(C(c2ccccn2)N2CCN(CCO)CC2)c1C (centres undefined)	none | Myeloid diff CP1 inactive | GFP autofluor inactive
COC(=O)c1ccc2c(=O)n(CCCCCC(=O)NC3CCCCC3)c(=O)[nH]c2c1	none (no result: NR3A LBD binder, MPTP inh, FAS-TE inh, Myeloid diff 2)
O=c1cc(-c2cccs2)oc2ccc(Cl)cc12	none
COc1ccccc1/C(C)=N/NC(=O)c1nnn(-c2nonc2N)c1C(C)C	none
CCOC(=O)N1CCN(C(=O)c2ccc(Cn3c(=S)[nH]c4cc(OCC)c(OCC)cc4c3=O)cc2)CC1	Myeloid diff 2 active | Myeloid diff CP1 inactive | GFP autofluor inactive
CC(C)(C)NC(=O)C(c1cc2ccccc2o1)n1c(=O)c(-c2ccco2)nc2ccccc21 (centres undefined)	none (no result: NR3A LBD binder, FAS-TE inh)
Cc1ccc(C)c2[nH]c(=O)c(C(c3nnnn3C(C)(C)C)N3CC=C(c4ccc(F)cc4)CC3)cc12 (centres undefined)	Myeloid diff 2 active | Myeloid diff CP1 inactive | GFP autofluor inactive
NC(N)=NC(=O)c1nc(Cl)c(N)nc1N	none (no result: MPTP inh) | Myeloid diff CP1 inactive | GFP autofluor inactive
COCCN1CCN(C(=O)c2cc(COc3ccc(F)c(F)c3)on2)CC1	none
O=C(NCc1ccccc1)N1CCOCC1	none
CC(C)NC(=O)N(C)C[C@H]1OCc2cn(nn2)CCCC(=O)N([C@H](C)CO)C[C@@H]1C	none (no result: NR3A LBD binder, MPTP inh, FAS-TE inh, Myeloid diff 2)
O=C(CSc1nc2ccccc2n1CC(=O)N1CCCC1)N1CCN(C(=O)c2ccco2)CC1	none | Myeloid diff CP1 inactive | GFP autofluor inactive
Cc1ccccc1CN1[C@@H](C)[C@H](c2ccccc2)Oc2cccc(N3CCCC3)c2S1(=O)=O	none (no result: NR3A LBD binder, MPTP inh, FAS-TE inh, Myeloid diff 2)
COc1ccc(CN2c3c(Br)cccc3C(=O)CS2(=O)=O)cc1	Myeloid diff 2 active (no result: rCAG binder) | Myeloid diff CP1 inactive | GFP autofluor inactive
Clc1ccc(C2=Nc3cc(Cl)ccc3OC2)cc1	none
CCOc1ccc(NC(=O)c2cccc3ccccc23)cc1	NR3A LBD binder 41.9, Myeloid diff 2 active | Myeloid diff CP1 inactive | GFP autofluor inactive
O=C(NC1CCCCC1)c1nc(-c2c(F)cccc2F)oc1-c1ccccc1	none (no result: NR3A LBD binder, FAS-TE inh)
Cc1ccccc1COC(=O)CN1C(=O)NC2(CCCC2)C1=O	none
Cc1noc(C)c1COc1ccccc1C(=O)N(C)CC(=O)Nc1ccc(F)c(F)c1F	none
COc1ccc(-n2nc3ccc(N)cc3n2)cc1Cl	none | Myeloid diff CP1 inactive | GFP autofluor inactive
Cc1ccc(NC(=O)CN(C)Cc2cc(=O)n3ccsc3n2)cc1	none | Myeloid diff CP1 inactive | GFP autofluor inactive
CN(Cc1ccccc1)c1ccc(C(CC(N)=O)NC(=O)c2ccccc2)cc1[N+](=O)[O-] (centres undefined)	none
CC(C)Oc1ccccc1C1NC(=O)CCC1[N+](=O)[O-] (centres undefined)	none | Myeloid diff CP1 inactive | GFP autofluor inactive
COc1cccc(CNC(=O)[C@H]2CCCN2C(=O)[C@H]2CCCN2C(=O)c2cccc(OC)c2)c1	none (no result: NR3A LBD binder, MPTP inh, FAS-TE inh, Myeloid diff 2)
COc1ccc(Br)cc1CN(C)C(=O)C1=CC=CN2CCS(=O)(=O)N=C12	none | Myeloid diff CP1 inactive | GFP autofluor inactive
Nn1cnnc1SC1CCCCC1NS(=O)(=O)c1ccccc1 (centres undefined)	Myeloid diff 2 active | Myeloid diff CP1 inactive | GFP autofluor inactive
COc1ccccc1-c1cc(C(=O)NC2CCN(C)CC2)c2ccc(Cl)c(C)c2n1	Myeloid diff 2 active | Myeloid diff CP1 inactive | GFP autofluor inactive
Cc1cc(/C=C2\Cc3ccccc3C2=O)c(C)n1-c1ccccc1	Myeloid diff 2 active | Myeloid diff CP1 inactive | GFP autofluor 11
C=CCNC(=O)C1CCN(c2cncnc2)CC1	none (no result: NR3A LBD binder, MPTP inh, FAS-TE inh, Myeloid diff 2)
O=C(COc1ccc([N+](=O)[O-])cc1)NNC(=O)c1cccs1	none
CN(C)N=Nc1ccc(-c2cn(Cc3ccccc3)cn2)cc1	none | Myeloid diff CP1 inactive | GFP autofluor inactive
COc1ccc(-c2coc3c(C(=O)NCc4cccs4)cccc23)c(C)c1	none (no result: NR3A LBD binder)
CCN(CC)Cc1c(O)ccc2c([N+](=O)[O-])c(C)n(-c3ccc(OC)cc3)c12	Myeloid diff 2 active | Myeloid diff CP1 inactive | GFP autofluor inactive
COc1ccc(-c2nc(CN3CCC(C(=O)N4CCc5ccccc54)CC3)c(C)o2)cc1OC	none | Myeloid diff CP1 inactive | GFP autofluor inactive
COc1ccccc1C(CNC(=O)CN1C(=O)NC(C)(c2ccc3ccccc3c2)C1=O)N1CCCC1 (centres undefined)	none
Cc1ccc(/C=N/n2c(-c3cccs3)n[nH]c2=S)cc1	none
COc1ccc(CCNS(=O)(=O)c2cccc(F)c2)cc1OC	none | Myeloid diff CP1 inactive | GFP autofluor inactive
COc1ccc(NC(=O)N(C)C[C@H]2Oc3ccc(NC(=O)CCN4CCOCC4)cc3C(=O)N([C@H](C)CO)C[C@@H]2C)cc1	none | Myeloid diff CP1 inactive | GFP autofluor inactive
O=C(CSc1nc2ccccc2n1CC(=O)N1CCCC1)Nc1ccc2c(c1)OCO2	Myeloid diff 2 active | Myeloid diff CP1 inactive | GFP autofluor inactive
CC(Oc1ccc(F)cc1)C(=O)Nc1ccccc1N1CCCCC1 (centres undefined)	none
Nc1[nH]c(C(=O)c2ccccc2)c(-c2ccccc2)c1C(=O)NCCc1c[nH]c2ccccc12	none (no result: NR3A LBD binder, MPTP inh, FAS-TE inh, Myeloid diff 2)
O=C(N/N=C/c1ccsc1)c1cc2ccccc2o1	none
CCOC(=O)c1oc2ccc(CNC3CCCCC3)c(Cl)c2c1C	Myeloid diff 2 active | Myeloid diff CP1 inactive | GFP autofluor inactive
CCOC(=O)C1CCN(Cc2cc(C(C)C)c(O)c(C(C)C)c2)CC1	Myeloid diff 2 active | Myeloid diff CP1 inactive | GFP autofluor inactive
CC(C)n1c(-c2ccccc2F)n[nH]c1=S	none | Myeloid diff CP1 inactive | GFP autofluor 85
Cc1ccccc1C(=O)n1ccc2ccc(-c3ccc4ccn(Cc5ccc(C#N)cc5)c4c3)cc21	none (no result: NR3A LBD binder, MPTP inh, FAS-TE inh, Myeloid diff 2)
CCCCCN(C(=O)NC(=O)Nn1cnnc1)S(C)(=O)=O	Myeloid diff 2 active | Myeloid diff CP1 inactive | GFP autofluor inactive
Nc1ncnc2c1ncn2[C@@H]1O[C@H](C(=O)N[C@@H](CCc2ccccc2)C(=O)N2CCN(C(=O)N3CCOCC3)CC2)[C@@H](O)[C@H]1O	none (no result: NR3A LBD binder, MPTP inh, FAS-TE inh, Myeloid diff 2)
O=C(O)CCC(=O)Nc1ccc(Cc2ccc(NC(=O)CCC(=O)O)cc2)cc1	Myeloid diff 2 active | Myeloid diff CP1 inactive | GFP autofluor inactive
c1ccc(Nc2ccc(-n3ccnc3)nn2)cc1	none
